From PubChem BioAssay
Activity calls are given as the source filed them.

System: not listed separately
Test: S6 kinase pathway phospho-S6 level changes – cell-based, A549, cytoblot, luminescence, serum-stimulated, primary screen (AID 1158);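 note: serum-stimulated A549 lung adenocarcinoma cells; signal is phosphorylated S6 detected by cytoblot immunostaining with HRP secondary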
Settings: 5 h, higher = more signal

Row | SMILES | z-score
1 | C=CCC(OC(C)=O)[C@@H]1[C@@H](N(Cc2ccc(-c3ccccc3)cc2)C(=O)Cc2ccc(OC)cc2)c2cc(OCCCO)ccc2N1C(=O)Cc1ccc2ccccc2c1 (stereo partly specified) | -0.185
2 | CN1C(=O)C2C=CC(C(O)C#Cc3ccccc3)N(N3CCCCC3)C2C1=O (stereo unspecified) | -0.726
3 | C=CC(=C)[C@H]1Oc2ccccc2S(=O)(=O)N2CCC[C@@H]12 | 0.0928
4 | C=CCC(OC(C)=O)[C@@H]1[C@@H](N(Cc2ccc(-c3cccc(C(F)(F)F)c3)o2)C(=O)c2ccc(C)cc2)c2cc(OCCCO)ccc2N1C(=O)Cc1ccc2ccccc2c1 (stereo partly specified) | 0.533
5 | COCCOC(=O)N1C(=O)[C@@]2(c3cc(C#CCC(C(=O)OC)C(=O)OC)ccc31)[C@H](C(=O)N1CCN(c3ncccn3)CC1)[C@H]1C(=O)O[C@H](c3ccccc3)[C@H](c3ccccc3)N1[C@@H]2c1ccccc1OCCO | 0.0555
6 | CC(C)=CCCC(C)=CC(O)C1C=CC2C(=O)N(C)C(=O)C2N1Nc1ccccc1 (stereo unspecified) | -0.595

Target: NADPH oxidase 2 (Homo sapiens) (UniProt P04839)
Sequence (P04839 whole entry, looked up): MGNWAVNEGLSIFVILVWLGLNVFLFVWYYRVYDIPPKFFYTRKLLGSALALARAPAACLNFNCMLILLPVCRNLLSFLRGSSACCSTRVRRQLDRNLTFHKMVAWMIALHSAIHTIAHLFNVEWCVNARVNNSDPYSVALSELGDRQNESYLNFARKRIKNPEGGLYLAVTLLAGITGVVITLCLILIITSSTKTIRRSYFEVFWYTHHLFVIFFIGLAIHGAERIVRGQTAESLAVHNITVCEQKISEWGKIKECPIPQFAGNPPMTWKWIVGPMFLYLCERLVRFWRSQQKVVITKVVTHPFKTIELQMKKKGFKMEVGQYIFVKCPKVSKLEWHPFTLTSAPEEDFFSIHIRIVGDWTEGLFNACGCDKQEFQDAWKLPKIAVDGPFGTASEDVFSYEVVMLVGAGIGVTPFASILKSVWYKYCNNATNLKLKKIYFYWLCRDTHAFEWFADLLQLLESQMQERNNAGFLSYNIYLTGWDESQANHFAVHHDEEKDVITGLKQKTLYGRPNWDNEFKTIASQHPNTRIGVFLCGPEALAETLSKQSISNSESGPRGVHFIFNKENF
Test: compounds shifting NOX2 Amplex Red fluorescence – cell-based, HEK293-NOX2, PMA-stimulated, NOX inhibitor project, primary screen (AID 1159); note: test concentration not given here
Settings: 45 min, higher = more signal, called active from +8 up or from −8 down

Row | SMILES | z-score
7 | C=CCN1C(=O)[C@@]2(Cc3ccccc31)N=C(c1ccc(OCCCO)cc1)O[C@H]2c1ccccc1 | -2.01 (inactive)
8 | [N-]=[N+]=Nc1ccccc1[C@@H]1OC(c2ccc(OCCCO)cc2)=N[C@]1(CCS(=O)(=O)c1ccccc1)C(N)=O | -1.8 (inactive)
9 | CN(C)C(=O)[C@@]1(CCS(=O)(=O)c2ccccc2)COC(c2ccc(OCCCO)cc2)=N1 | -2.71 (inactive)
10 | CCOC(=O)C[C@H]1[C@H](OC(=O)c2cc3ccccc3oc2=O)[C@@H](NC(=O)c2ccccc2)c2cc(OCCCO)ccc2N1C(=O)c1ccc2ccccc2n1 | 0.543 (inactive)
11 | C=CCOC(=O)[C@H]1[C@@H]2C(=O)O[C@@H](c3ccccc3)[C@@H](c3ccccc3)N2[C@@H](c2ccc(OCCOC(=O)[C@H]3C[C@H]4C(=O)N[C@@H](CCCCNC(C)=O)C(=O)N4[C@H]3c3cccc(OCCO)c3)cc2)[C@]12C(=O)Nc1ccccc12 | 2.19 (inactive)
12 | CC(C)C(CO)N1C(=O)[C@@H]2C3C(=O)OCCC/C=C\[C@H]3OC23C=CCN(CCN2CCOCC2)C(=O)[C@@H]13 (stereo partly specified) | 1 (inactive)
13 | O=C(NCCN1CCOCC1)C1N=C(c2ccc(OCCCO)cc2)N(c2ccccc2)O1 (stereo unspecified) | 1.45 (inactive)
14 | COC(=O)[C@@]1(Cc2ccccc2)[C@H]2c3cc(C(=O)N4CCCC4)n(Cc4ccc(S(C)(=O)=O)cc4)c3C[C@H]2CN1C(=O)c1ccccc1 | 0.613 (inactive)
15 | O=C1[C@@]23C=C(Br)[C@H](C[C@@H]2CCOC3)[C@@]12CO2 | -0.172 (inactive)
16 | O=C(c1ccccc1)N1C(=O)[C@]2(COC(c3ccc(OCCCO)cc3)=N2)Cc2ccccc21 | -0.0343 (inactive)
17 | Cc1nc2cc(Br)ccc2c(=O)o1 | 0.288 (inactive)
18 | CCCCC(CC)C(O)C1C=CC2C(=O)N(Cc3ccccc3)C(=O)C2N1n1cnnc1 (stereo unspecified) | -0.132 (inactive)
19 | CC(C)C(O)C1C=CC2C(=O)NC(=O)C2N1Nc1ccc(Cl)cc1Cl (stereo unspecified) | -0.714 (inactive)
20 | COCCOC(=O)N1C(=O)[C@@]2(c3ccccc31)[C@H](c1ccc(O)cc1)N1[C@H](c3ccccc3)[C@H](c3ccccc3)OC(=O)[C@H]1[C@@H]2C(=O)Nc1nc2ccccc2s1 | 1.41 (inactive)
21 | CC(C)C(=C=CC[C@@H](O)c1ccc(OCCO)cc1)C[C@@H](O)COCc1ccccc1 | -2.13 (inactive)
22 | O=C1C2C=CC(C(O)Cc3ccccc3)N(n3cnnc3)C2C(=O)N1Cc1ccccc1 (stereo unspecified) | -0.112 (inactive)
23 | COCCOC(=O)N1C(=O)[C@@]2(c3cc(C#Cc4ccc(OC)cc4)ccc31)[C@H](c1ccc(O)cc1)N1[C@H](c3ccccc3)[C@H](c3ccccc3)OC(=O)[C@H]1[C@@H]2C(=O)N1CCc2cc(OC)c(OC)cc2C1 | 0.478 (inactive)
24 | COc1cc2c(cc1O)C(C1CC1)N(Cc1sc3ccccc3c1Cl)CC2 (stereo unspecified) | -4.57 (inactive)

Row | SMILES | z-score
25 | CC(C)C(=C=CC[C@H](O)c1ccc(OCCO)cc1)CCO | -1.06 (inactive)
26 | CC(=O)NCCCC[C@@H]1NC(=O)[C@@H]2C[C@H](C(=O)NCCCCCNC(=O)CS)[C@H](c3cccc(OCCO)c3)N2C1=O | -1.05 (inactive)
27 | NC(=O)NCC#Cc1ccc2c(c1)[C@]1(C(=O)N2)[C@H](c2ccc(O)cc2)N2[C@H](c3ccccc3)[C@H](c3ccccc3)OC(=O)[C@H]2[C@@H]1C(=O)O | 0.879 (inactive)
28 | COc1cc(Br)cc(C(O)C2C=CC3C(=O)N(C)C(=O)C3N2N2CCCCC2)c1OC (stereo unspecified) | 0.524 (inactive)
29 | COc1ccc(CCNC(=O)[C@@H]2c3ccccc3C(=O)N(Cc3ccccc3Cl)[C@H]2c2ccc(CO)cc2)cc1 | -3.49 (inactive)
30 | CCCCN1CC=CC23O[C@@H]4C=CCCOC(=O)C4[C@H]2C(=O)N(CCCCCCO)[C@@H]3C1=O (stereo partly specified) | 1.24 (inactive)
31 | CCOC(=O)C[C@H]1[C@H](OC(=O)c2ccc(C(=O)c3ccccc3)cc2)[C@@H](NC(=O)c2ccccc2)c2cc(OCCCO)ccc2N1C(=O)c1ccc2ccccc2n1 | -1.14 (inactive)
32 | C=CCOC(=O)[C@H]1[C@@H]2C(=O)O[C@@H](c3ccccc3)[C@@H](c3ccccc3)N2[C@@H](c2ccc(OCCOC(=O)[C@H]3C[C@H]4C(=O)N[C@@H](CCCC[N+](C)(C)C)C(=O)N4[C@H]3c3ccc(O)cc3)cc2)[C@]12C(=O)Nc1ccc(I)cc12 | 0.595 (inactive)
33 | CC(CO)N1C(=O)[C@@H]2C3C(=O)OCCC/C=C\[C@H]3OC23C=CCN(C(C)(C)C)C(=O)[C@@H]13 (stereo partly specified) | 0.89 (inactive)
34 | CC1CC/C=C\[C@H]2OC34C=CCN(C(C)(C)C)C(=O)[C@H]3N(C(C)CO)C(=O)[C@@H]4C2C(=O)O1 (stereo partly specified) | 0.499 (inactive)
35 | COc1ccc(C#Cc2ccc3c(c2)[C@]2(C(=O)N3)[C@H](C(=O)Nc3nc4ccccc4s3)[C@H]3C(=O)O[C@H](c4ccccc4)[C@H](c4ccccc4)N3[C@@H]2c2ccc(O)cc2)cc1 | 0.548 (inactive)
36 | C=CCC(OC(C)=O)[C@@H]1[C@@H](N(Cc2ccc(-c3ccccc3)cc2)C(=O)Cc2ccc(OC)cc2)c2cc(OCCCO)ccc2N1C(=O)Cc1ccc2ccccc2c1 (stereo partly specified) | 0.304 (inactive)
37 | CN1C(=O)C2C=CC(C(O)C#Cc3ccccc3)N(N3CCCCC3)C2C1=O (stereo unspecified) | -0.23 (inactive)
38 | C=CC(=C)[C@H]1Oc2ccccc2S(=O)(=O)N2CCC[C@@H]12 | -0.0944 (inactive)
39 | C=CCC(OC(C)=O)[C@@H]1[C@@H](N(Cc2ccc(-c3cccc(C(F)(F)F)c3)o2)C(=O)c2ccc(C)cc2)c2cc(OCCCO)ccc2N1C(=O)Cc1ccc2ccccc2c1 (stereo partly specified) | -0.439 (inactive)
40 | COCCOC(=O)N1C(=O)[C@@]2(c3cc(C#CCC(C(=O)OC)C(=O)OC)ccc31)[C@H](C(=O)N1CCN(c3ncccn3)CC1)[C@H]1C(=O)O[C@H](c3ccccc3)[C@H](c3ccccc3)N1[C@@H]2c1ccccc1OCCO | 1.45 (inactive)
41 | CC(C)=CCCC(C)=CC(O)C1C=CC2C(=O)N(C)C(=O)C2N1Nc1ccccc1 (stereo unspecified) | -1.51 (inactive)
